In the library only some 21% were active in any assay of this set; here they are far more common.
NS1 function inh: inhibitors of influenza NS1 protein function. Potency, µM (titrated, usually from 46.1 µM), for inactives: top-dose activity, positive = more growth. hit rate 0.4% among 270,000; also: potency is read from the fitted curve at half-maximal effect; actives are rising curves; nearly all actives have a fitted effect of over 50% in size
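In this qHTS, NS1 from influenza A is expressed in budding yeast, where it slows growth. Cells are switched from glucose to 2% galactose medium (pH 6.0, -URA), treated with compound, and growth recovery is read at OD600.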
CHX counter: affects cycloheximide protein synthesis inhibition readout, counter-screen | AID 2314 | max response, % | cell reporter, cycloheximide protein synthesis inhibition counterscreen | hit rate 12% among 300,000; in the data active = max response mostly above about 13%, no sharp cut-off; inactive = mostly below about 14%; also: read at 38.3 µM for the half of the compounds with a filed dose; 0% is about no effect
Pf growth 96h: P. falciparum growth inhibition at 96 hour, primary screen for plastid delayed-death inhibitors | P. falciparum luciferase reporter growth, 96 h | AID 504834 | Potency, µM (series often up to 28.7 µM), inactives show top-dose activity change, negative = inhibition, actives largely listed as inhibitors | hit rate 6.9% among 320,000; active = well fitted inhibition curve with a large enough effect; inconclusive = small, poorly fitted or top-dose-only effect, or another doubt; inactive = no such curve, though single readings can be large or run the other way; also: potency is read from the fitted curve at half-maximal effect; % is scaled to controls: 0 for no effect and ±100 for the full control effect
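Compounds incubated with erythrocytes infected by luciferase-expressing P. falciparum (2% hematocrit, 0.05% parasitemia final) for 96 hours, 37 C in 5% CO2. Growth inhibition scored as decreased luciferase luminescence.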
Pf growth 48h: P. falciparum growth inhibition at 48 hours (one generation). P. falciparum luciferase growth in erythrocytes, 48 h. Potency, µM (doses to about 28.7 µM), without a hit: at the highest dose activity change, negative = inhibition, hits mostly inhibitors. hit rate 5.9% among 310,000. AID 504832; active = well fitted inhibition curve with a large enough effect; inconclusive = small, poorly fitted or top-dose-only effect, or another doubt; inactive = no such curve, though single readings can be large or run the other way; also: potency is read from the fitted curve at half-maximal effect; % is scaled to controls: 0 for no effect and ±100 for the full control effect
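Read-out is firefly luciferase luminescence from an integrated reporter in P. falciparum, so falling signal marks reduced parasite growth. Infected erythrocytes were at 2% hematocrit and 0.1% parasitemia (final) in Albumax-supplemented RPMI 1640.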
SARS PLpro yeast: inhibitors of SARS-CoV papain-like protease in yeast; hit rate 0.19% among 330,000; S. cerevisiae expressing SARS-CoV PLpro, growth rescue; Potency, µM (titrated, usually from 32.9 µM), for inactives: at the top dose activity, positive = growth rescue, actives largely listed as activators; also: potency is read from the fitted curve at half-maximal effect; 0% is about no effect; nearly all actives have a fitted effect of over 55% in size
Shiga inhibitor: Shiga toxin inhibition | Vero cells, Shiga toxin protein synthesis inhibition reporter | inhibition, % at 38.7 µM | hit rate 9.2% among 290,000; in the data active = inhibition mostly above about 28%, no sharp cut-off; inactive = mostly below about 43%; also: 0% is about no effect
* hit, by the source's call; ? = inconclusive; . = no result shown; [ ] = remark or other dose. Unless noted, calls follow the shape of the full dose curve.

SMILES | NS1 function inh | CHX counter | Pf growth 96h | Pf growth 48h | SARS PLpro yeast | Shiga inhibitor
O=C(O)c1ccc(N/N=C/c2c(F)cccc2Cl)cc1 | -94.2% | -1.2 | 10.2% | . | -2.3% | -6.8
CC(NC(=O)CCNC(=O)c1ccco1)c1ccccc1 (stereo unspecified) | . | . | 8.0% | ? | 2.4% | .
CN1CCN(NC(=O)CN(C)S(=O)(=O)c2cc(Cl)ccc2Cl)CC1 | 4.3% | -2.7 | 11.7µM* | -11.0% | 0.2% | -4.0
CCOC(=O)c1sc(=S)n(-c2ccccc2Cl)c1SC | -0.5% | 15.9 | 2.62µM* | 13.1µM* | -21.7% | 52.7
O=C(CN(C(=O)CCC(=O)Nc1ccccn1)c1ccc(F)cc1)NCc1ccco1 | ? | -1.2 | ? | -2.7% | 0.9% | 27.7
Nc1c(CC(=O)O)cccc1C(=O)c1ccc(Br)cc1 | . | . | -2.9% | -0.8% | . | .
CCOc1ccc2[nH]c(=O)c(C(c3nnnn3Cc3ccco3)N3CCN(C)CC3)cc2c1 (stereo unspecified) | -61.4% | 29.5* | ? | ? | -5.5% | 96.2*
O=C(OCc1cccc(Cl)c1)c1cc(S(=O)(=O)N2CCCCC2)ccc1N1CCOCC1 | 15.3% | 9.9 | 13.1µM* | ? | -2.7% | 22.1
O=S(=O)(c1ccc(F)cc1F)N1CCCN(c2ccc(C(F)(F)F)cn2)CC1 | 1.2% | 0.7 | -45.6% | ? | -2.0% | 8.0
COc1ccc(CSc2ccc(-c3nc4ccccn4c3NCc3ccccc3)cc2OC)cc1 | . | . | ? | 10.4µM* | 0.4% | .
Cc1cc(-c2ccccc2)nc(SCc2ccc(C(=O)O)cc2)n1 | -34.5% | -1.1 | 309.1% | 6.5% | -7.4% | 1.1
CCC1(c2ccc(C)cc2)NC(=O)N(C(C)C(=O)Nc2ccc(N3CCOCC3)cc2)C1=O (stereo unspecified) | . | . | ? | ? | -6.7% | .
CCN1C(=O)[C@H]2[C@@H](c3ccc(-c4cccc(Cl)c4)c(OC)c3)N[C@@](Cc3ccccc3)(C(=O)OC)[C@H]2C1=O | . | . | 0.415µM* | 2.08µM* | -0.8% | .
Cc1cc(C)n(-c2cc(C(C)(C)C)nc3c(-c4ccccc4)cnn23)n1 | -0.1% | 54.3* | -22.6% | 93.8% | -1.1% | 90.5*
CC(C)c1onc(C(=O)Nc2ccc3c(c2)OCO3)c1[N+](=O)[O-] | -18.2% | 33.1* | 38.6% | 7.9% | -8.6% | 52.1*
O=C(COC(=O)c1n[nH]c2ccccc12)NCCc1ccccc1 | . | . | . | . | 3.0% | .
O=C(COC(=O)c1ccc(CNS(=O)(=O)c2ccc(F)c(Cl)c2)cc1)NCC1CCCCC1 | -1.8% | 0.3 | 18.1% | 13.7% | -3.6% | -4.7
NS(=O)(=O)c1ccc(NC(=O)COc2cccc3ccccc23)cc1 | -3.1% | -3.0 | -24.8% | -6.0% | 0.9% | -6.4
COc1ccc(S(=O)(=O)c2ccc(OC)cc2)cc1 | -17.0% | -1.1 | . | 9.0% | 1.7% | -6.2
O=C(CSC1=NS(=O)(=O)c2ccccc2N1)NCCc1ccccc1 | . | . | 30.0% | 44.4% | 0.7% | .
Cc1cc(C(=O)NCCC2=CCCCC2)no1 | -14.8% | 44.8* | 20.3% | 19.6% | 5.4% | 90.8*
Cc1ccc(-c2nc(C3CCN(S(C)(=O)=O)CC3)no2)cc1 | -16.0% | 28.4* | 12.6% | 133.5% | -7.4% | 38.2
COc1ccc(N(CC(=O)N/N=C/c2ccc(OC3CSC3)cc2)S(=O)(=O)c2ccccc2)cc1 | ? | 1.0 | ? | -15.6% | -20.9% | 0.5
NS(=O)(=O)c1ccc(N=Nc2c(O)ccc3ccccc23)cc1 | 8.6% | -2.4 | 33.6%[5.75 µM] | -11.1% | 4.8% | -12.2
CN(CCCN1CCOCC1)C(=O)c1cc(COc2c(F)cccc2F)on1 | -6.5% | 3.2 | 40.2% | -8.5% | 2.4% | 11.3
SMILES | NS1 function inh | CHX counter | Pf growth 96h | Pf growth 48h | SARS PLpro yeast | Shiga inhibitor
CCOc1ccc(C(=O)NC(=S)Nc2ncccc2C)cc1[N+](=O)[O-] | ? | 24.7* | 0.0% | 21.8% | 25.9% | 32.6*
CCOc1cc(NC(=O)CCl)c(OCC)cc1NC(=O)CCl | ? | 8.4 | ? | 58.9% | -3.2% | 11.6
O=C(NCc1cccs1)c1nc2c(nnn2Cc2ccccc2Cl)c(=O)[nH]1 | -3.4% | -6.9 | -26.6% | 4.15µM* | 9.8% | -18.7
CCOc1ccccc1O[C@@H](c1ccccc1)[C@@H]1CNCCO1 | . | . | 13.5µM* | ? | . | .
C=CCN=C1NN=C(c2ccc3c(c2)OCCO3)CS1 | . | 21.2* | 8.3% | 43.6% | 22.5% | 41.5*
Cc1cc(C)c(S(=O)(=O)N(CC(=O)N2CCCC2)C2CCCCC2)c(C)c1 | -39.1% | -1.2 | . | ? | . | 20.1
CCc1ccc(-c2cn3c(n2)SCC3)cc1 | 2.0% | 47.4* | 36.7% | 252.9% | -1.6% | 67.7*
Cc1cc(C)c2[nH]c(=O)c(C(c3nnnn3C(C)(C)C)N(Cc3ccco3)CC3CCCO3)cc2c1 (stereo unspecified) | 8.5% | 9.5 | 1.85µM* | . | 7.5% | -3.9

Screening results from PubChem.
